Reference: PubChem BioAssay (NCI)
“And” between values parts separate entries of the source, which are not always exact repeats. Identical values can stand only once. About 83,000 compounds went through this panel and 20% of them were active in at least one assay; those are over-represented in the sample as a whole.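 Treatment: one concentration, 48 hours, 96-well format. Scoring: percent growth, with anything below 10 considered active.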 Unmarked numbers belong to inactive results. The source made the active and inactive calls.

The compounds below were run on HCT-116 colon (assay: NCI-60 one-dose screen, 48 h (100 = growth as untreated, 0 = no growth, -100 = all killed)). Settings: 10 µM unless noted.

Question: `CCCn1nc(C(=O)N2CCCCC2)c2c1CCC(N1CCC(c3ccncc3)CC1)C2` (configuration not stated) was tested. Which growth did it give?
Answer: 99.4%

Question: With `Cc1c(O)c(O)cc2c3c(oc12)CC(c1ccc2c(c1)OCO2)CC3=O` (configuration not stated) as the compound, how does the growth read?
Answer: 90.2%

Question: Which growth does the source give for `COc1ccc(Nc2nn3c(SCC(=O)c4ccc(C)cc4)nnc3s2)cc1` here?
Answer: 106%

Question: Which growth does the source give for `N#Cc1c(-c2cccc(F)c2)cc(-c2cccnc2)[nH]c1=O` here?
Answer: 103%

Question: How did the growth turn out when `O=[N+]([O-])c1ccc2[nH]c3nccc(NCc4cccc(Cl)c4)c3c2c1` was run?
Answer: 67.6%

Same assay, conditions: 100 µM

Question: How did the growth turn out when `CCN(Cc1ccccc1)c1ccc(/C=C2\COc3ccccc3C2=O)cc1` was run?
Answer: 30.8%

Question: With `CC(=O)/C=C/c1ccc(OCc2ccc(C(C)(C)C)cc2)cc1` as the compound, how does the growth read?
Answer: 25.3%

Question: How did the growth turn out when `CC(=O)/C=C/c1ccc(N(CCO)Cc2ccc(C(C)(C)C)cc2)cc1` was run?
Answer: -98.1% (active)

Question: How did the growth turn out when `O=C(/C=C/c1cccc(Oc2ccc(Cl)cc2)c1)c1ccccc1` was run?
Answer: -82.2% (active)

Question: With `COc1ccc(C(=O)/C=C/c2ccc(OCc3cccc(C(F)(F)F)c3)c(OC)c2)cc1OC` as the compound, how does the growth read?
Answer: 3.91% (active)

Question: For `CC(=O)/C=C/c1ccc(N(C)Cc2ccc(C(C)(C)C)cc2)cc1`, which growth is on record?
Answer: -66.2% (active)

What follows are compounds tested on HCC-2998 colon in the same assay as above. Settings: 10 µM.

Question: With `CCN(Cc1ccccc1)c1ccc(/C=C2\COc3ccccc3C2=O)cc1` as the compound, how does the growth read?
Answer: 102%

Question: With `CC(=O)/C=C/c1ccc(OCc2ccc(C(C)(C)C)cc2)cc1` as the compound, how does the growth read?
Answer: 92.1%

Question: With `CC(=O)/C=C/c1ccc(N(CCO)Cc2ccc(C(C)(C)C)cc2)cc1` as the compound, how does the growth read?
Answer: 86.7%

Question: With `O=C(/C=C/c1cccc(Oc2ccc(Cl)cc2)c1)c1ccccc1` as the compound, how does the growth read?
Answer: 107%

Question: For `COc1ccc(C(=O)/C=C/c2ccc(OCc3cccc(C(F)(F)F)c3)c(OC)c2)cc1OC`, which growth is on record?
Answer: 105%

Question: With `CC(=O)/C=C/c1ccc(OCc2ccc(Cl)cc2)cc1` as the compound, how does the growth read?
Answer: 101%

Question: With `COc1ccc(C(=O)/C=C/c2ccc(OCc3ccc(Cl)cc3)cc2)cc1OC` as the compound, how does the growth read?
Answer: 101%

Question: Which growth does the source give for `CC(=O)/C=C/c1ccc(N(C)Cc2ccc(C(C)(C)C)cc2)cc1` here?
Answer: 99.6%

Same assay, conditions: 10 µM unless noted

Question: For `CCOC(=O)c1ccc(Nc2ncnc3c2cnn3-c2cccc(F)c2)cc1`, which growth is on record?
Answer: 104%

Question: `O=S(=O)(O)c1ccc(N=Nc2ccc(N=Nc3cccc4ccccc34)c(S(=O)(=O)O)c2)cc1` was tested. Which growth did it give?
Answer: 108%

Question: With `CC[C@@H]1NC(=O)[C@H]([C@H](O)[C@H](C)C/C=C/c2ccc(CN3C(=O)C(C)=C(C)C3=O)cc2)N(C)C(=O)[C@H](C(C)C)N(C)C(=O)[C@H](CC(C)C)N(C)C(=O)[C@H](CC(C)C)N(C)C(=O)[C@@H](C)NC(=O)[C@H](C)NC(=O)[C@H](CC(C)C)N(C)C(=O)[C@H](C(C)C)NC(=O)[C@H](CC(C)C)N(C)C(=O)CN(C)C1=O` as the compound, how does the growth read?
Answer: 87.2%

Question: Which growth does the source give for `COc1nc(=O)n(C2C=CC(=O)O2)cc1F` (configuration not stated) here?
Answer: 133%

Question: Which growth does the source give for `COc1ccc(-c2csc(NC(=O)CN3CCN(CCO)CC3)n2)cc1NS(=O)(=O)c1cccc2c(N(C)C)cccc12` here?
Answer: 73.2%

Question: For `O=C1/C(=C/c2ccc(-c3cccc(C(F)(F)F)c3)o2)SC(=S)N1CCc1ccc(O)cc1`, which growth is on record?
Answer: 107%

Question: With `BrC1=C(Br)C(Br)(Br)C(Br)=C1Br` as the compound, how does the growth read?
Answer: 103%

Question: With `OCc1cc(CN2CCCCC2)c(O)c2ncccc12` as the compound, how does the growth read?
Answer: 51.6%

Question: Which growth does the source give for `COc1ccc(C2=C(CN)C(O)NC(=NCC(=O)c3ccc4ccccc4c3)N2)cc1` (configuration not stated) here?
Answer: 107%

Question: Which growth does the source give for `N#CSc1c[nH]c2ccc(/C=C/C(=O)/C=C(/C=C/c3ccc4[nH]cc(SC#N)c4c3)OB(F)F)cc12` here?
Answer: 31.9%

Question: For `COc1ccc(Oc2nc(Nc3ccc(N4CCOCC4)cc3)ncc2NC(=O)c2cc(OC)cc(OC)c2)cc1`, which growth is on record?
Answer: 98.4%

Question: For `COc1ccc2c(c1)oc1c(C)c3c(c(C)c12)C(=O)N(Nc1ccccc1)C3=O`, which growth is on record?
Answer: 105%

Question: Which growth does the source give for `COc1ccc(/C=C2/C(=O)N=C3N2NC(c2ccccc2)=CN3c2ccccc2)cc1` here?
Answer: 97.7%

Question: Which growth does the source give for `O=C1/C(=C/c2ccccc2[N+](=O)[O-])Cc2ccccc21` here?
Answer: 85% and 106%

Question: `COc1ccc2c(c1)CCNC21C(=O)Nc2c(Br)cc(Br)cc21` (configuration not stated) was tested. Which growth did it give?
Answer: 105%

Question: How did the growth turn out when `O=C(N/N=C/c1ccc(O)cc1O)c1cccc(Nc2ccnc(C(F)(F)F)c2)c1` was run?
Answer: 33.7%

Question: With `CCCCCC#CC1OC23CCCCC2C(C#N)(C(=N)O3)C1(C#N)C#N` (configuration not stated) as the compound, how does the growth read?
Answer: 102%

Question: How did the growth turn out when `COc1ccc(-c2c[nH]c(C(=O)O)c2-c2cc(OC)c(OC)c(OC)c2)cc1` was run?
Answer: 84.6%
